PubChem BioAssay AID1159580 (chemical genetic matrix, 2015)
Hit rate of the full screen: of about 5,500 compounds, about 2,000 (36%) were called active. Not shown: some 18% with an inconclusive outcome. Cut-off read from the data, not from the text of the source: active = normalized growth mostly below about 0.91 (no sharp cut-off); inconclusive = no clear call, values can overlap the other calls; inactive = mostly above about 0.92. This is one part of the list.

Assay: chemical genetic growth profiling, strain panel (AID 1159580);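 note: tested at 20 µM; growth read once vehicle control cultures reached saturation at 30 °C; 1 = growth at the plate median or of vehicle wells; lower values mean less growth of the strain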
Conditions: growth OD

Measured: normalized growth

CC1(C)C2CC[C@]3(C)C(C(=O)C=C4[C@@H]5C[C@@](C)(C(=O)O)CC[C@]5(C)CC[C@]43C)[C@@]2(C)CC[C@@H]1OC(=O)CCC(=O)O (stereo partly drawn)
inactive: S. cerevisiae deletion strains, locus YKL009W, strain mrt4, hits give low values 0.975 | S. cerevisiae deletion strains, locus YKL068W, hits give low values 0.986 | S. cerevisiae deletion strains, locus YKL085W, strain MDH1 (second series), hits give low values 0.984 | S. cerevisiae deletion strains, locus YKL085W, strain MDH1, hits give low values 0.984 | S. cerevisiae deletion strains, locus YKL160W, strain elf1, hits give low values 0.938 | S. cerevisiae deletion strains, locus YKL190W, strain CNB1, hits give low values 0.991 | S. cerevisiae deletion strains, locus YKR001C, strain vps1, hits give low values 0.999 | S. cerevisiae deletion strains, locus YKR026C, strain gcn3, hits give low values 0.987 | S. cerevisiae deletion strains, locus YKR091W, strain srl3, hits give low values 0.989 | S. cerevisiae deletion strains, locus YLL001W, strain dnm1, hits give low values 1 | S. cerevisiae deletion strains, locus YLL026W, hits give low values 0.977 | S. cerevisiae deletion strains, locus YLL041C, strain sdh2, hits give low values 0.982 | S. cerevisiae deletion strains, locus YLR027C, strain aat2, hits give low values 1 | S. cerevisiae deletion strains, locus YLR039C, strain RIC1, hits give low values 0.944 | S. cerevisiae deletion strains, locus YLR058C, strain SHM2, hits give low values 0.986 | S. cerevisiae deletion strains, locus YLR102C, strain apc9, hits give low values 0.996 | S. cerevisiae deletion strains, locus YLR221C, strain rsa3, hits give low values 1 | S. cerevisiae deletion strains, locus YLR258W, strain gsy2, hits give low values 0.98 | S. cerevisiae deletion strains, locus YLR262C, strain YPT6 (second series), hits give low values 0.962 | S. cerevisiae deletion strains, locus YLR262C, strain YPT6, hits give low values 0.91 | S. cerevisiae deletion strains, locus YLR268W, strain sec22, hits give low values 0.998 | S. cerevisiae deletion strains, locus YLR320W, strain mms22, hits give low values 0.999 | S. cerevisiae deletion strains, locus YLR330W, strain CHS5, hits give low values 0.992 | S. cerevisiae deletion strains, locus YLR342W, strain FKS1 (second series), hits give low values 0.995 | S. cerevisiae deletion strains, locus YLR342W, strain FKS1, hits give low values 0.985 | S. cerevisiae deletion strains, locus YLR357W, strain rsc2, hits give low values 0.967 | S. cerevisiae deletion strains, locus YLR370C, strain arc18, hits give low values 0.967 | S. cerevisiae deletion strains, locus YLR371W, strain rom2, hits give low values 1 | S. cerevisiae deletion strains, locus YLR384C, strain iki3, hits give low values 0.983 | S. cerevisiae deletion strains, locus YLR418C, strain cdc73, hits give low values 0.968 | S. cerevisiae deletion strains, locus YML016C, strain PPZ1, hits give low values 1 | S. cerevisiae deletion strains, locus YML032C, strain rad52, hits give low values 0.994 | S. cerevisiae deletion strains, locus YML120C, strain ndi1, hits give low values 0.997 | S. cerevisiae deletion strains, locus YML124C, strain tub3, hits give low values 1 | S. cerevisiae deletion strains, locus YMR058W, strain fet3, hits give low values 1.04 | S. cerevisiae deletion strains, locus YMR078C, strain ctf18, hits give low values 0.976 | S. cerevisiae deletion strains, locus YMR125W, strain sto1, hits give low values 0.975 | S. cerevisiae deletion strains, locus YMR129W, hits give low values 0.99 | S. cerevisiae deletion strains, locus YMR205C, strain PFK2, hits give low values 0.97 | S. cerevisiae deletion strains, locus YMR223W, strain ubp8, hits give low values 0.973 | S. cerevisiae deletion strains, locus YMR231W, strain pep5, hits give low values 0.978 | S. cerevisiae deletion strains, locus YMR263W, strain SAP30, hits give low values 1 | S. cerevisiae deletion strains, locus YMR307W, strain GAS1, hits give low values 1.01 | S. cerevisiae deletion strains, locus YNL067W, strain RPL9B, hits give low values 1.02 | S. cerevisiae deletion strains, locus YNL071W, strain lat1, hits give low values 0.994 | S. cerevisiae deletion strains, locus YNL183C, strain NPR1, hits give low values 0.991 | S. cerevisiae deletion strains, locus YNL209W, strain ssb2, hits give low values 0.967 | S. cerevisiae deletion strains, locus YNL233W, strain BNI4, hits give low values 1.03 | S. cerevisiae deletion strains, locus YNL248C, strain rpa49, hits give low values 0.909 | S. cerevisiae deletion strains, locus YNL250W, strain rad50, hits give low values 0.949 | S. cerevisiae deletion strains, locus YNL271C, strain bni1, hits give low values 0.983 | S. cerevisiae deletion strains, locus YNL298W, strain CLA4, hits give low values 0.997 | S. cerevisiae deletion strains, locus YNL307C, strain MCK1, hits give low values 0.992 | S. cerevisiae deletion strains, locus YNL322C, strain KRE1 (second series), hits give low values 0.979 | S. cerevisiae deletion strains, locus YNL322C, strain KRE1, hits give low values 0.99 | S. cerevisiae deletion strains, locus YNR049C, strain mso1, hits give low values 0.983 | S. cerevisiae deletion strains, locus YNR052C, strain pop2, hits give low values 0.975 | S. cerevisiae deletion strains, locus YOL006C, strain TOP1, hits give low values 1.04 | S. cerevisiae deletion strains, locus YOL012C, strain htz1 1.07 | S. cerevisiae deletion strains, locus YOL147C, strain pex11, hits give low values 0.989 | S. cerevisiae deletion strains, locus YOR001W, strain rrp6, hits give low values 1.03 | S. cerevisiae deletion strains, locus YOR061W, strain CKA2, hits give low values 0.991 | S. cerevisiae deletion strains, locus YOR069W, strain VPS5, hits give low values 0.982 | S. cerevisiae deletion strains, locus YOR070C, strain gyp1, hits give low values 0.986 | S. cerevisiae deletion strains, locus YOR080W, strain dia2, hits give low values 1.01 | S. cerevisiae deletion strains, locus YOR083W, strain WHI5, hits give low values 0.891 | S. cerevisiae deletion strains, locus YOR106W, strain vam3, hits give low values 0.896 | S. cerevisiae deletion strains, locus YOR136W, strain idh2, hits give low values 0.998 | S. cerevisiae deletion strains, locus YOR144C, strain elg1, hits give low values 1 | S. cerevisiae deletion strains, locus YOR184W, strain ser1, hits give low values 0.96 | S. cerevisiae deletion strains, locus YOR231W, strain MKK1, hits give low values 1.06 | S. cerevisiae deletion strains, locus YOR265W, strain rbl2, hits give low values 0.974 | S. cerevisiae deletion strains, locus YOR270C, strain vph1, hits give low values 0.867 | S. cerevisiae deletion strains, locus YOR290C, strain snf2, hits give low values 0.96 | S. cerevisiae deletion strains, locus YOR316C, strain cot1, hits give low values 0.992 | S. cerevisiae deletion strains, locus YPL051W, strain arl3, hits give low values 0.966 | S. cerevisiae deletion strains, locus YPL055C, strain LGE1, hits give low values 1.08 | S. cerevisiae deletion strains, locus YPL078C, strain atp4, hits give low values 0.962 | S. cerevisiae deletion strains, locus YPL106C, strain sse1, hits give low values 0.986 | S. cerevisiae deletion strains, locus YPL240C, strain hsp82, hits give low values 0.978 | S. cerevisiae deletion strains, locus YPL241C, strain CIN2, hits give low values 0.992 | S. cerevisiae deletion strains, locus YPL256C, strain CLN2, hits give low values 1.05 | S. cerevisiae deletion strains, locus YPR119W, strain clb2, hits give low values 0.992 | S. cerevisiae deletion strains, locus YPR141C, strain kar3, hits give low values 0.999 | S. cerevisiae deletion strains, locus YPR163C, strain tif3, hits give low values 0.983 | S. cerevisiae deletion strains, locus YPR167C, strain met16, hits give low values 0.99 | S. cerevisiae deletion strains, strain wtn01, hits give low values 0.976 | S. cerevisiae strains, strain wild type, hits give low values 0.991
